# Screens: PubChem BioAssay, National Center for Advancing Translational Sciences (NCATS)
# IP6K1 inhibitor = inhibitors of human IP6K1; IP6K1 kinase, ADP-Glo luminescence, 2 h; active compounds read low; activity change, % (series mostly up to about 58 µM); 140,000 tested, 0.81% active; in the data active means activity change below about -25%; further: on the % scale 0 is the no-effect control and ±100 the full control effect
# Target sequence (Q92551 whole entry, looked up): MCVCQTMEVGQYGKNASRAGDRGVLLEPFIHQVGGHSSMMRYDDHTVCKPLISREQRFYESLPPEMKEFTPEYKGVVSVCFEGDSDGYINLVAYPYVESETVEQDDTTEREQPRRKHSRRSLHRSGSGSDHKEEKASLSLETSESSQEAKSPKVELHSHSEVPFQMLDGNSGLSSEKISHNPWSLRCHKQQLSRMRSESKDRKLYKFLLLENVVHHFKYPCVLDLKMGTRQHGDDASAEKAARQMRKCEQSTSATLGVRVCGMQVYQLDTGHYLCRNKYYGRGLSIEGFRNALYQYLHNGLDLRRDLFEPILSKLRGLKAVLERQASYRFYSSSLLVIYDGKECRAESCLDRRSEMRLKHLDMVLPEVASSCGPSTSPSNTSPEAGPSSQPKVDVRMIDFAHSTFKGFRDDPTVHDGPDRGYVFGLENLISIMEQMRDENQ
#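 ADP-Glo luminescence measures ADP made by human IP6K1 during a 2 h RT reaction with ATP/IP6 (mix at 1.3 mM/130 uM); top library doses 57.5 and 19.1 uM final.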
# KDM5B inhibitor = blocks human KDM5B histone demethylase activity | AID 1347165 | KDM5B demethylase, FDH-coupled NADH fluorescence (FDH is formaldehyde dehydrogenase) | 220,000 tested, 2.6% active | Q9UGL1 | Potency, µM (top dose mostly 57.7 µM), actives largely listed as inhibitors; further: potency means the concentration at half of the fitted maximal effect; 0% is about no effect; nearly all actives have a fitted effect of over 70% in size
#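 Measured: NADH fluorescence change, 30 min, RT. System: KDM5BΔAP 200 nM final, H3K4me3 peptide, α-KG, Fe(II), ascorbate, NAD⁺ plus FDH, pH 7.5 HEPES. Compounds: titrated, 10 min pre-incubation with enzyme.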
# HEK293 viab = cell viability loss counter-screen. AID 1671193. Potency, µM (highest dose often 57.1 µM), for the others: at the top dose activity change, negative = cytotoxicity, most hits filed as cytotoxic. 150,000 tested, 0.12% active. HEK-293-SNCA-luc viability, GF-AFC fluorescence, 24 h;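 further: potency means the concentration at half of the fitted maximal effect; 0% = DMSO-treated cells and -100% = medium-only wells without cells; nearly all actives have a fitted effect of over 30% in size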
#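 Cytotoxicity counterscreen: after 24 h compound treatment of genome-edited SNCA-luciferase HEK-293 cells, live-cell protease substrate GF-AFC read by fluorescence after 30 min; activity scaled between DMSO (0%) and medium-only (-100%), curves Hill-fitted.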
# SNCA expr inh = inhibitors of alpha-synuclein (SNCA) gene expression; HEK-293 SNCA-luciferase knock-in, luminescence, 24 h; Potency, µM (series often up to 57.2 µM), for the others: at the top dose activity change, negative = inhibition, hits mostly inhibitors; 140,000 tested, 0.17% active; AID 1671194;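 further: potency means the concentration at half of the fitted maximal effect; plate controls were DMSO cells for no effect and cell-free wells for full effect; nearly all actives have a fitted effect of over 45% in size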
# * = called active by the depositor; i = inactive; ? = inconclusive; / = no result shown; [ ] = dose if it differs, or a comment. Hits are enriched below; roughly 2.9% of the tested compounds scored in any of these assays. Unless noted, the call rests on the fitted dose curve; in most records, active means well fitted curve in the direction sought with a large enough effect; inconclusive means small, poorly fitted or top-dose-only effect, or another doubt; inactive means no such curve, though single readings can be large; an effect the other way counts as inactive or inconclusive.
SMILES,IP6K1 inhibitor,KDM5B inhibitor,HEK293 viab,SNCA expr inh
Cc1cc(C)n(CCC(=O)N2CCCC(c3nnnn3C)C2)n1 (stereo not drawn),-12,25µM*,5%,4%
COC[C@@H]1CN(C(=O)c2occc2C)C[C@H]1c1ccccn1,18,i,-11%,-15%
COc1ccc(-c2nc(C3CC3)nc3c2CCN(Cc2ccsc2)CC3)cc1,8,79µM*,?,?
CNC(=O)c1ccc(Nc2ncc(C(F)(F)F)c(NCc3nccnc3N(C)S(C)(=O)=O)n2)cc1,-4,/,?,21µM*
Cn1nnnc1C1CCCN(C(=O)c2ccc3cc[nH]c3c2)C1 (stereo not drawn),-6,20µM*,0%,-1%
Cc1ccc(-c2cc(N3CCCN(C(=O)c4cccc(N(C)C)c4)CC3)n[nH]2)cc1C,-10,?,18µM*,-27%
Cc1ccc(-n2nc3c(=O)n(CCCC(=O)NC(C)c4ccccc4)nc(C)c3c2C)cc1 (stereo not drawn),0,i,2%,28µM*
CCOC(=O)c1cc(N)ccc1N1CCOCC1,/,i,/,/
Cc1cccc(C)c1NC(=O)C1(NC=O)CCCCC1,/,i,/,/
COC[C@@H]1CN(c2ncccn2)C[C@H]1C(=O)NCCn1cccn1,9,20µM*,-48%,-13%
Cc1cnc(C(=O)Nc2ncc(Cc3ccc(C#N)cc3C(F)(F)F)s2)cn1,/,i,/,/
COc1cccc(/C=C(/CCC(=O)O)c2nc3ccccc3s2)c1,/,i,/,/
Cn1c(SCC(=O)NC2CCCCC2)nnc1-c1cccnc1,/,i,/,/
COCCN1C(=O)[C@@H]2C[C@@H](CN2Cc2ccc3ccccc3n2)Oc2ccccc21,-3,32µM*,-12%[87.6 µM],46%[87.6 µM]
O=c1c2c(CO)c(-c3ccccc3)nn2ccn1Cc1ccccc1Cl,4,?,7%,59%
CCCCCOc1ccccc1C(=O)NCCCCCC(=O)O,/,i,/,/
CC(C)(C)C(=O)Nc1cc(-c2ccccn2)nn1-c1ccccc1,6,/,-7%[87.6 µM],5%[87.6 µM]
CN1CCCCCC1C(=O)N1CCN(c2ccc(C#N)cn2)CC1 (stereo not drawn),5,28µM*,6%,6%
O=C(Nc1cccnc1)[C@@H]1C[C@@H](c2ccc(F)cc2)N(CCOc2ccccc2)C1,-2,i,?,-28%[87.6 µM]
COc1ccc(CN2CCC3(CC2)CC(=O)c2ccccc2O3)cc1,7,35µM*,5%[87.6 µM],?
O=C1c2c(nc(CNCc3cnccn3)n2Cc2ccccc2)NCCN1Cc1cccc(Cl)c1,-12,25µM*,-18%,19%
COc1ccccc1-c1cc(-c2cccs2)nc2c(C)noc12,-19,35µM*,1%[87.6 µM],-15%[87.6 µM]
COc1ccc(C2(C(=O)N3CCC4(CC3)CC(N3CCOCC3)CCO4)CC2)cc1 (stereo not drawn),7,i,0%,-8%
Fc1ccccc1OCC1CCCN(c2nccc(-c3cccnc3)n2)C1 (stereo not drawn),0,28µM*,4%,-9%
COc1cccc(CCC(=O)NCc2nnc3c(-c4nc(C5CC5)no4)cccn23)c1,-5,?,-13%,?
SMILES,IP6K1 inhibitor,KDM5B inhibitor,HEK293 viab,SNCA expr inh
Cc1cc(C)cc(C(=O)NCc2nnc3c(-c4nc(C5CC5)no4)cccn23)c1,1,?,-1%,-6%
CC(C)(C)OCC(O)CN1CCC(=O)N(Cc2ccccc2)Cc2sccc21 (stereo not drawn),-7,/,/,/
Cc1cc(C)c(NC(=O)c2ccc3c(c2)CCC3)c(Cl)c1,/,i,/,/
CCCN1CCN(C(=O)c2cc(NC(=O)C3CCC3)cc3nc(C)ccc23)CC1,-1,22µM*,7%,-1%
CCc1noc(-c2ccn3c(CNC(=O)c4cc(Cl)ccc4OC)nnc3c2)n1,20,i,-8%,3%
Cc1ccc(CNC(=O)c2ccc3nccn3c2)o1,-9,28µM*,2%[87.6 µM],27%[87.6 µM]
CC1(C(=O)NC2CCOCC2)CN(Cc2ccccc2)Cc2ccc(Nc3ccccc3)nc21 (stereo not drawn),3,28µM*,?,-29%
COc1cccc(-c2cnc3n[nH]c(-c4ccc(F)cc4C)c3n2)c1,25,?,7%[87.6 µM],-25%[87.6 µM]
CCCn1cc(-c2ccnc(NC3CCN(Cc4cccnc4)CC3)n2)c(C)n1,-3,32µM*,?,?
COCCNC(=O)c1nc(-c2ccc(OC)cc2)c2ccccn12,-8,89µM*,0%,39%
COCCNC(=O)c1ccc2c(c1)N(C)C(CC(=O)N1CCNC(=O)C1)CO2 (stereo not drawn),12,28µM*,13%,-15%
O=C(c1ccc(Cl)nc1)N1CCCC(C(=O)N2CCC(c3nc4ccncc4[nH]3)C2)C1 (stereo not drawn),24,/,12%,-7%
Fc1cccc(-c2nc(CSc3ncn[nH]3)co2)c1,/,i,/,/
c1ccc(Nc2cc3c(cn2)NCCN(Cc2ccccn2)C3)cc1,3,35µM*,-9%[87.6 µM],-2%[87.6 µM]
Cc1ccc(C)c(N2CCN(c3nc4ccccc4c(=O)n3-c3ccccc3)CC2)c1,-8,?,25%,2.5µM*
C#CCNC(=O)[C@@H]1Cc2cn(Cc3cc(C)on3)c3cccc(c23)[C@H](CC(C)C)N1,-13,32µM*,-1%[87.6 µM],16%[87.6 µM]
CCCNC(=O)NCC1c2cc(OC)c(OC)cc2CCN1C(=O)NC(C)C (stereo not drawn),16,22µM*,3%,-6%
CSc1ccccc1NC(=O)c1cccc(F)c1,/,i,/,/
CC1(C)CC[C@]2(C(=O)O[C@@H]3O[C@H](CO)[C@@H](O)[C@H](O)[C@H]3O)CC[C@]3(C)C(=CCC4[C@@]5(C)CC[C@H](O[C@@H]6O[C@H](C(=O)O)[C@H](O)[C@H](O)[C@H]6O)C(C)(C)C5CC[C@]43C)[C@@H]2C1 (stereo partly drawn),-6,/,-2%[23.9 µM],/
Cc1cccc(NC(=O)Cn2c(N3CCN(c4ccccc4)CC3)nc(C)cc2=O)c1,0,i,3%,-14%
Brc1ccc(C2=NOC(c3cccs3)C2)cc1 (stereo not drawn),/,i,/,/
O=C(NCc1nnc2c(-c3nc(C4CC4)no3)cccn12)C1CC1,3,22µM*,2%,0%
COc1ccc(CNC(=O)C2CCN(S(=O)(=O)c3ccc(C)cc3)CC2)cc1,16,i,3%,-8%
CN(Cc1ccc(F)cc1)c1ccc2ncc(Nc3ccnc(N4CCOCC4)c3)n2n1,-21,28µM*,-18%[87.6 µM],?
Cc1ccc(-c2cccc(CN3CCCC3C(=O)NCc3ccccc3)c2)cc1Cl (stereo not drawn),12,/,/,/
O=C(CCc1ccccc1)N1CCC(c2n[nH]c(=O)n2-c2ccccc2)CC1,-21,i,6%,-20%
